# Marburg entry inh = Marburg virus entry inhibition. Marburg virus pseudotyped entry inhibition, cell reporter. Potency, µM (series often up to 37.8 µM), without a hit: top-dose activity change, negative = inhibition, actives largely listed as inhibitors. hit rate 1.8% among 300,000; calls by dose curve; tested in HEK293 cells; further: potency means the concentration at half of the fitted maximal effect; on the % scale 0 is the no-effect control and ±100 the full control effect
# Shiga toxin inh = Shiga toxin inhibition | Vero cells, Shiga toxin protein synthesis inhibition reporter | inhibition, % at 38.7 µM | hit rate 9.2% among 290,000 | AID 2315; in the data active means inhibition mostly above about 28%, no sharp cut-off; inactive means mostly below about 43%; further: 0% is about no effect
# LASV entry inh = inhibitors of Lassa virus binding or cell entry; Lassa virus pseudotype entry inhibition, cell reporter; Potency, µM (top dose mostly 37.9 µM), for inactives: at the highest dose activity change, negative = inhibition, actives largely listed as inhibitors; hit rate 1.2% among 300,000; calls by dose curve; tested in HEK293 cells; further: potency means the concentration at half of the fitted maximal effect; on the % scale 0 is the no-effect control and ±100 the full control effect; nearly all actives have a fitted effect of over 50% in size
# FMDV inh = blocks foot and mouth disease virus | FMDV antiviral cell-based qHTS | Potency, µM (doses to about 57.9 µM), without a hit: top-dose activity change, negative = inhibition, hits mostly inhibitors | hit rate 1.2% among 410,000; calls by dose curve; tested in HEK293T cells; further: read-out not given here; potency means the concentration at half of the fitted maximal effect; on the % scale 0 is the no-effect control and ±100 the full control effect; nearly all actives have a fitted effect of over 45% in size
# HCV inh = inhibitors of hepatitis C virus infection. Huh7.5.1 HCVcc-Cre infection, luciferase reporter, 44 h. Potency, µM (doses to about 41.8 µM), inactives show at the top dose activity change, negative = inhibition, most hits filed as inhibitors. hit rate 3.4% among 340,000; active means well fitted inhibition curve with a large enough effect; inconclusive means small, poorly fitted or top-dose-only effect, or another doubt; inactive means no such curve, though single readings can be large or run the other way; further: potency means the concentration at half of the fitted maximal effect; on the % scale 0 is the no-effect control and ±100 the full control effect
#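 Luciferase read-out (15 sec integration) after a 15 min room-temperature substrate step quantifies HCVcc-Cre infection. Cells, 1,000 per well, had compound added 4 h post-plating, then virus at ~0.5 moi, and were cultured 44 h.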
# CHX counter = affects cycloheximide protein synthesis inhibition readout, counter-screen. AID 2314. hit rate 12% among 300,000. max response, %. cell reporter, cycloheximide protein synthesis inhibition counterscreen; in the data active means max response mostly above about 13%, no sharp cut-off; inactive means mostly below about 14%; further: read at 38.3 µM for the half of the compounds with a filed dose; 0% is about no effect
# * = called active by the depositor; ? = inconclusive; . = not tested or not shown; [ ] = another dose, or the depositor's remark. This is a sample that favours compounds with a hit; in the whole collection about 13% have one here.
SMILES,Marburg entry inh,Shiga toxin inh,LASV entry inh,FMDV inh,HCV inh,CHX counter
COc1ccccc1-c1nnc(SCC(=O)OC(C)C)o1,7.8%,35.1*,-3.6%,32.2%,-0.4%,17.1
CCC(C)NCCOCCOc1ccccc1-c1ccccc1 (stereo unspecified),?,-22.0,?,-11.3%,12.6µM*,-3.2
CCN(CC)C(=O)c1cccc(-c2csc(C(NC(C)=O)c3ccccc3)n2)c1 (stereo unspecified),.,.,.,-9.6%,.,.
CNC(=S)N/N=C/c1c(C)nn(-c2ccccc2)c1Cl,-26.4%,61.2*,1.7%,22.6%,-23.6%,34.8*
Cn1c(C(=O)N2CCN(c3ccc(Cl)cc3)CC2)cc2c(=O)[nH]c3ccccc3c21,?,-21.1,-19.6%,-7.8%,?,-5.6
CC(=O)c1cc(NC(=O)c2ccc(C)cc2)c(=O)oc1/C=C/N(C)C,9.1%,52.0*,?,0.5%,?,47.9*
Cc1ccc(OCc2ccc(C(=O)Nc3nccs3)o2)cc1C,?,46.9,-2.4%,24.0%,-22.5%,24.9*
COc1cc(NC(=O)CN2C(=O)C(C)N(c3ccc(C)cc3)C2=O)cc(OC)c1 (stereo unspecified),-4.3%,.,-18.2%,0.0%,?,.
CCOC(=O)[C@]12Cc3c(cc(OC)c(OC)c3OC)[C@H]1N(Cc1ccccc1)C(=O)c1cc(OC)ccc12,.,.,.,17.8µM*,.,.
COc1ccc(/C=C2/C(=O)ON=C2c2ccccc2)cc1OC,1.6%[46.1 µM],-4.5,-4.7%,22.4µM*,-1.9%,-3.6
Cc1cc(NC(=O)C2COc3ccccc3O2)no1 (stereo unspecified),11.0%,60.9*,6.3%,40.9%,11.7%,37.5*
CC(C)CN1CCC(=O)N(CCSc2ccccc2)CC1,.,37.1*,.,0.0%,-1.6%,39.2*
COc1ccc(-c2cc(C(=O)N3CCN(c4ccccc4)CC3)c3ccccc3n2)cc1,?,62.7*,?,1.7%,?,27.4*
Fc1cccc(CSc2ncnc3c2ncn3C2CCCCO2)c1 (stereo unspecified),?,.,?,14.2%,?,.
COc1ccc2[nH]c3c4c(ccc3c2c1)C(=O)C=CC4=O,.,89.2*,.,14.1µM*,?,37.5*
CCn1c(=O)c2cc(C(=O)N(C)c3ccccc3F)sc2c2ccccc21,-0.8%[46.1 µM],-13.9,-4.3%[46.1 µM],-25.8%,1µM*,-1.9
COc1cccc(CC(Cc2nc3ccccc3[nH]2)c2nc3ccccc3[nH]2)c1 (stereo unspecified),-29.5%[46.1 µM],29.5,-6.4%,4.6%,7.9%,35.1*
CSc1ccc(C(=O)C2CCCN(C(=O)CCCn3cncn3)C2)cc1 (stereo unspecified),.,38.2,.,12.1%,-15.5%,10.9*
COc1ccc(S(=O)(=O)N(C)c2ccc(C(=O)NCCC(C)C)cc2)cc1,-3.7%,-1.6,8.2µM*,-16.1%,-11.0%,-1.0
Cc1cccc(NC(=O)c2ccc(-n3cnc4cccnc43)cc2)c1C,.,.,24.5%[46.1 µM],10.5%,.,.
O=C(Nc1ccc(Cl)c(Cl)c1)c1cccnc1,.,.,.,36.5%,3.1%,35.2*
COc1cc(/C=N\n2cnnc2)ccc1OCC(=O)Nc1ccc(C)cc1,-19.3%,16.0,-13.9%,7.8%,-0.5%,-1.7
CCc1cccc(C)c1NC(=O)C1CCCO1 (stereo unspecified),-2.1%,8.0,2.5%,2.6%,8.1%,-1.5
CN(C)C(=O)CCc1nc(-c2ccc(C(C)(C)C)cc2)no1,?,123.3*,?,0.0%,-10.7%,43.8*
Oc1ccccc1N=Cc1sc2ccccc2c1Cl,?,29.3*,-27.9%,8.3%,-26.2%,40.0*
SMILES,Marburg entry inh,Shiga toxin inh,LASV entry inh,FMDV inh,HCV inh,CHX counter
O=C(CN1CCCC1)N/N=C/c1ccc(-c2cccc(Cl)c2)o1,-1.8%,72.9,-0.5%,-1.2%,-10.1%,11.2
COc1cc(/C=N/O)cc(Cl)c1OC,?,1.4,9.9%,-16.5%,2.8%,-2.0
CC(C)Cc1ccc(C2=CSC3=NCCN23)cc1,?,.,?,-16.4%,11.2µM*,.
COc1cccc(N=C2SC(C(=O)Nc3ccc(F)cc3)CC(=O)N2C)c1 (stereo unspecified),-13.6%,-2.4,-15.8%,.,?,-2.0
CCCCNC(=O)C1c2cc(OC)c(OC)cc2C(=O)N(C)C1c1ccc(OC)cc1 (stereo unspecified),15.2%[46.1 µM],-2.0,-16.2%,9.0%,-7.9%,-1.8
CCOCCCn1c(=S)[nH]c2cc(C(=O)N3CCN(c4ccccc4)CC3)ccc2c1=O,8.0%[46.1 µM],-6.4,23.6%[46.1 µM],?,?,-2.6
Cc1nc(Cc2ccccc2)sc1CC#N,-12.8%[46.1 µM],.,?,-0.9%,1.3%,.
O=C(Nc1ccc(N2CCCCC2)c(Cl)c1)c1cccnc1,1µM*,96.0*,0.891µM*,8.6%,?,24.5
CC(=O)Nc1cccc(-c2cnc(NC(C)=O)cn2)c1,.,.,.,42.1%,.,.
O=C(CNCc1ccccc1Cl)Nc1ccc(C(=O)N2CCCCC2)cc1,-13.6%[46.1 µM],-5.3,4.2%,-13.1%,-11.7%,2.9
COC(=O)c1sccc1NC(=O)COc1cccc(C)c1,4.5%[46.1 µM],25.9,-2.3%[46.1 µM],-4.8%,?,22.0
Cc1ccc2cc3cc(C(=O)NCCCN4CCc5ccccc5C4)oc3nc2c1,-34.7%,35.3,?,-24.0%,?,29.9*
Cc1ccc(S(=O)(=O)N2CCOCC2)cc1NC(=O)COC(=O)CCC(=O)c1cccs1,-10.8%,30.7,-0.9%,13.7%,8.1%,2.6
FC(F)(F)c1ccc(N2CCN(c3ncnc4c3nnn4Cc3ccccc3)CC2)nc1,-29.4%,-6.3,6.0%,-10.6%,4.0%,-4.1
C/C(=N\NC(=O)c1nn(C)cc1Cl)c1ccncc1,8.3%,45.6*,8.1%,15.9%,2.7%,31.0*
O=C(/C=C/c1ccccc1)NC(NC(=S)Nc1ccc(Cl)cc1Cl)C(Cl)(Cl)Cl (stereo unspecified),?,-9.1,?,-25.3%,10µM*,1.6
CCOC(=O)c1cn2nc(SCc3ccccc3)nc2nc1C,-5.4%,52.0*,-1.9%,22.7%,-6.8%,39.2*
CNc1cncc(-c2ccc(C)cc2)n1,.,.,.,47.0%,.,.
COc1ccc(-n2cnnc2SCC(=O)N2CCN(c3ccccc3)CC2)cc1,0.7%,-7.7,-11.7%,?,-8.4%,5.8
C[C@@H]1CN([C@@H](C)CO)C(=O)CCCn2nncc2CO[C@@H]1CN(C)C(=O)CCC(F)(F)F,.,.,.,0.0%,.,.
Cc1cc(C(=O)N/N=C/c2cc(Br)ccc2OC(=O)c2ccccc2)n[nH]1,10µM*,4.1,?,-8.3%,?,10.5
Cc1ccc(/C(N)=N/OC(=O)Cc2cccc3ccccc23)cc1,?,1.8,?,-3.2%,-1.7%,-4.4
C#CCN1C(=O)S/C(=C\c2ccc(N3CCOCC3)cc2C)C1=O,?,69.8*,10.8%,5.0%,-0.2%,24.2*
O=C(NCCO)C(=O)NCC1OCCCN1S(=O)(=O)c1cccs1 (stereo unspecified),?,-8.1,0.5%,-20.4%,9.6%,-1.6
CC(=O)Nc1sc(C)c(C)c1C(=O)OC1CCOC1=O (stereo unspecified),-8.1%,-6.0,-2.6%,0.0%,1.8%,-1.8
O=C(C1CCCN(Cc2cc(Br)ccc2O)C1)N1CCCCC1 (stereo unspecified),0.5%,17.8,0.5%,-19.0%,-17.3%,9.2
